Unmarked numbers belong to inactive results.

One assay concerns Madurella mycetomatis MM55. Nature of the assay: growth relative to untreated control; higher = less inhibition, active = 20 or less. The settings on record: 25 µM. The procedure:
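Hyphal fragments of M. mycetomatis MM55 or F. senegalensis CBS197.79 in RPMI 1640/MOPS were exposed to each MMV COVID Box or Global Health Priority Box compound at 100 or 25 µM for 7 days at 37 °C. Viability was read with MTS (490 nm, M. mycetomatis) or resazurin (600 nm, F. senegalensis), background-corrected with a medium-only control and expressed as % growth relative to the untreated growth control. Inhibition of more than 80% was taken as growth inhibition.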
For `CC(C)=CC1C(C(=O)OC(C#N)c2cccc(Oc3ccccc3)c2)C1(C)C` (stereo not given), the growth was 83.3%.
As for `CCC(CC)c1cccc(OC(=O)NC)c1.CCCC(C)c1cccc(OC(=O)NC)c1`, the growth is 96.3%.
Take `Cc1sc2c(c1C)C(c1ccc(Cl)cc1)=N[C@@H](CC(=O)OC(C)(C)C)c1nnc(C)n1-2`: the growth is 97.1%.
As for `COC(C)(C)CCCC(C)C/C=C/C(C)=C/C(=O)OC(C)C` (stereo not given), the growth was 47.7%.
In the case of `COc1ccc(C[C@H]2NC[C@H](O)[C@H]2OC(C)=O)cc1`, the growth is 111%.
As to `O=[N+]([O-])/C=C1\NCCCS1`, the growth was 94%.
For the molecule `CN(C)CCn1c(Nc2cc(Cl)cc(C(F)(F)F)c2)nc2cnc(NC3CCC3)cc21`, the growth was 80.9%.
With `O=C(NC(=O)c1c(F)cccc1F)Nc1ccc(Cl)cc1`, the growth is 99.6%.
As to `CC(COc1ccc(Oc2ccccc2)cc1)Oc1ccccn1` (stereo not given), the growth is 50.7%.
Turning to `NCCc1cn(S(=O)(=O)c2c(Cl)nc3sccn23)c2ccccc12`, the growth was 79.9%.
Take `CNC(=O)c1cc(Cl)cc(C)c1NC(=O)c1cc(Br)nn1-c1ncccc1Cl`: the growth is 81.9%.
Regarding `CC1(C)C(/C=C(\Cl)c2ccc(Cl)cc2)C1C(=O)OC(C#N)c1ccc(F)c(Oc2ccccc2)c1` (stereo not given), the growth was 119%.
As to `CC[C@@H](C(=O)[C@@H](C)[C@@H](O)[C@H](C)[C@@H]1O[C@@H]([C@@H](CC)C(=O)O)CC[C@@H]1C)[C@H]1O[C@]2(C=C[C@@H](O)[C@]3(CC[C@@](C)([C@H]4CC[C@](O)(CC)[C@H](C)O4)O3)O2)[C@H](C)C[C@@H]1C`, the growth is 124%.
Consider `CC(C)(C#N)NC(=O)c1cc(Cl)cc(Cl)c1NC(=O)c1cc(Cl)nn1-c1ncccc1Cl`, for which the growth is 104%.
In the case of `Cc1c(COC(=O)[C@@H]2[C@H](C=C(Cl)C(F)(F)F)C2(C)C)cccc1-c1ccccc1`, the growth was 123%.
Turning to `CC[C@H](C)[C@H]1O[C@]2(C=C[C@@H]1C)C[C@@H]1C[C@@H](C/C=C(\C)[C@@H](O[C@H]3C[C@H](OC)[C@@H](O[C@H]4C[C@H](OC)[C@@H](O)[C@H](C)O4)[C@H](C)O3)[C@@H](C)/C=C/C=C3\CO[C@@H]4[C@H](O)C(C)=C[C@@H](C(=O)O1)[C@]34O)O2.CO[C@H]1C[C@H](O[C@H]2[C@H](C)O[C@@H](O[C@@H]3/C(C)=C/C[C@@H]4C[C@@H](C[C@]5(C=C[C@H](C)[C@@H](C(C)C)O5)O4)OC(=O)[C@@H]4C=C(C)[C@@H](O)[C@H]5OC/C(=C\C=C\[C@@H]3C)[C@]54O)C[C@@H]2OC)O[C@@H](C)[C@@H]1O`, the growth is 75.2%.
Take `CCN(CC)c1nc(C)cc(OP(=S)(OC)OC)n1`: the growth was 110%.
In the case of `CC1(C)C(C=C(Cl)Cl)C1C(=O)OCc1cccc(Oc2ccccc2)c1` (stereo not given), the growth was 78.1%.
Take `CCOP(=S)(OCC)Oc1nc(Cl)c(Cl)cc1Cl`: the growth was 142%.
In the case of `CC[C@H]1CN2CCc3cc(OC)c(OC)cc3[C@@H]2C[C@@H]1C[C@H]1NCCc2cc(OC)c(OC)cc21`, the growth is 84.8%.

The assay is the same for the next values; noted with them: 100 µM.
As for `CC(C)=CC1C(C(=O)OC(C#N)c2cccc(Oc3ccccc3)c2)C1(C)C` (stereo not given), the growth was 145%.
As to `CCC(CC)c1cccc(OC(=O)NC)c1.CCCC(C)c1cccc(OC(=O)NC)c1`, the growth was 147%.
Still for that read-out and setting: with `Cc1sc2c(c1C)C(c1ccc(Cl)cc1)=N[C@@H](CC(=O)OC(C)(C)C)c1nnc(C)n1-2` the figure was 4.14% (active).
Turning to `COC(C)(C)CCCC(C)C/C=C/C(C)=C/C(=O)OC(C)C` (stereo not given), the growth is 105%.
On the same count and under the same terms, as for `COc1ccc(C[C@H]2NC[C@H](O)[C@H]2OC(C)=O)cc1`, the figure is 3.35% (active); as for `O=[N+]([O-])/C=C1\NCCCS1`, 122%.
Same read-out and setting: with `CN(C)CCn1c(Nc2cc(Cl)cc(C(F)(F)F)c2)nc2cnc(NC3CCC3)cc21` the figure was 104%; with `O=C(NC(=O)c1c(F)cccc1F)Nc1ccc(Cl)cc1`, 81%; with `CC(COc1ccc(Oc2ccccc2)cc1)Oc1ccccn1` (stereo not given), 46.3%.
For `NCCc1cn(S(=O)(=O)c2c(Cl)nc3sccn23)c2ccccc12`, the growth was 2.9% (active).
As for `CNC(=O)c1cc(Cl)cc(C)c1NC(=O)c1cc(Br)nn1-c1ncccc1Cl`, the growth was 57%.
For `CC1(C)C(/C=C(\Cl)c2ccc(Cl)cc2)C1C(=O)OC(C#N)c1ccc(F)c(Oc2ccccc2)c1` (stereo not given), the growth was 119%.
The same measure, in the same setting: as for `CC[C@@H](C(=O)[C@@H](C)[C@@H](O)[C@H](C)[C@@H]1O[C@@H]([C@@H](CC)C(=O)O)CC[C@@H]1C)[C@H]1O[C@]2(C=C[C@@H](O)[C@]3(CC[C@@](C)([C@H]4CC[C@](O)(CC)[C@H](C)O4)O3)O2)[C@H](C)C[C@@H]1C`, the figure is 70.3%; as for `CC(C)(C#N)NC(=O)c1cc(Cl)cc(Cl)c1NC(=O)c1cc(Cl)nn1-c1ncccc1Cl`, 116%.
For `Cc1c(COC(=O)[C@@H]2[C@H](C=C(Cl)C(F)(F)F)C2(C)C)cccc1-c1ccccc1`, the growth is 156%.
Take `CC[C@H](C)[C@H]1O[C@]2(C=C[C@@H]1C)C[C@@H]1C[C@@H](C/C=C(\C)[C@@H](O[C@H]3C[C@H](OC)[C@@H](O[C@H]4C[C@H](OC)[C@@H](O)[C@H](C)O4)[C@H](C)O3)[C@@H](C)/C=C/C=C3\CO[C@@H]4[C@H](O)C(C)=C[C@@H](C(=O)O1)[C@]34O)O2.CO[C@H]1C[C@H](O[C@H]2[C@H](C)O[C@@H](O[C@@H]3/C(C)=C/C[C@@H]4C[C@@H](C[C@]5(C=C[C@H](C)[C@@H](C(C)C)O5)O4)OC(=O)[C@@H]4C=C(C)[C@@H](O)[C@H]5OC/C(=C\C=C\[C@@H]3C)[C@]54O)C[C@@H]2OC)O[C@@H](C)[C@@H]1O`: the growth is 55.6%.
Consider `CCN(CC)c1nc(C)cc(OP(=S)(OC)OC)n1`, for which the growth was 99.4%.
As to `CC1(C)C(C=C(Cl)Cl)C1C(=O)OCc1cccc(Oc2ccccc2)c1` (stereo not given), the growth is 151%.
Take `CCOP(=S)(OCC)Oc1nc(Cl)c(Cl)cc1Cl`: the growth is 111%.
On to `CC[C@H]1CN2CCc3cc(OC)c(OC)cc3[C@@H]2C[C@@H]1C[C@H]1NCCc2cc(OC)c(OC)cc21`, for which the growth was 43.6%.
